The results in this text go back to PMC12820563, “FoxP3 forms a head-to-head dimer in vivo and stabilizes its multimerization on adjacent microsatellites”.

In all, about 16,000 sequences were measured (“rpm ratio (pull-down/input)”: median about 0.94, highest 2% from about 1.7 on). The sample as a whole holds a higher share of the highest values than the screen did.

The assay addresses T1, MBP-FoxP1dN (Mus musculus, UniProt P58462 326-579).
T1 sequence: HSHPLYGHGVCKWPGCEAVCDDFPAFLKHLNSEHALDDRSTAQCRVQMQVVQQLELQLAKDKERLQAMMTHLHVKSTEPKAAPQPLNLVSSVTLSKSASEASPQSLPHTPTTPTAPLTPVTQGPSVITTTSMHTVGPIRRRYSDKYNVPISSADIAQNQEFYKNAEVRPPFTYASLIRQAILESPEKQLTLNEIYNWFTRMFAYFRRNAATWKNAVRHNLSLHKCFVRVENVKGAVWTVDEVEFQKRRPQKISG
Kind of assay: PD-seq (MBP pull-down with sequencing); 20 mM Tris-HCl pH 7.5, 100 mM NaCl, 1.5 mM MgCl2, 0.4 uM protein, 0.1 uM dsDNA library, 30 min, room temperature, amylose pull-down; high values mean tight binding. Conditions: protein: recombinant; tags: His6-MBP; chain copies: 2; dsDNA, one strand shown. In a few lines: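 A fragment of mouse FoxP3 or FoxP1 without its N-terminus, carrying a His6-MBP tag and produced in E. coli, was combined at 0.4 µM with a 0.1 µM degenerate double-stranded DNA library filled in with Klenow. The mixture sat for 30 min at room temperature in Tris pH 7.5 buffer containing NaCl and MgCl2. Protein–DNA complexes were captured on amylose resin, washed three times, and the DNA was freed with proteinase K, barcoded by PCR and sequenced on Illumina. Binding is expressed as reads-per-million enrichment of pull-down over input, with replicates pooled.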
“GATGATTGTTCTCCCAGCTGATGAATTCGAGTGGTCGAGTAAACAAATTTTCCTAATCTTTCTGTTCAAGCGCCATCTAC”: the binding signal is 0.752 RPM ratio (pull-down/input). As for “GATGATTGTTCTCCCAGCTGATGAATTGTTTTACTCGAGTAAACAAATTTTCCTAATCTTTCTGTTCAAGCGCCATCTAC”, the binding signal is 1.42 RPM ratio (pull-down/input).

Take “GATGATTGTTCTCCCAGCTGATGAATTTGGTTGGTCGAGTAAACAAATTTTCCTAATCTTTCTGTTCAAGCGCCATCTAC”: the binding signal was 0.868 RPM ratio (pull-down/input).

As to “GATGATTGTTCTCCCAGCTGATGAATTTGTAAAATCGAGTAAACAAATTTTCCTAATCTTTCTGTTCAAGCGCCATCTAC”, the binding signal was 1.24 RPM ratio (pull-down/input). Take “GATGATTGTTCTCCCAGCTGATGAATTGCATCTTTCGAGTAAACAAATTTTCCTAATCTTTCTGTTCAAGCGCCATCTAC”: the binding signal is 1.83 RPM ratio (pull-down/input).

“GATGATTGTTCTCCCAGCTGATGAATTGTGTTGTTCGAGTAAACAAATTTTCCTAATCTTTCTGTTCAAGCGCCATCTAC”: the binding signal was 2.69 RPM ratio (pull-down/input). Turning to “GATGATTGTTCTCCCAGCTGATGAATTAACGAGTTCGAGTAAACAAATTTTCCTAATCTTTCTGTTCAAGCGCCATCTAC”, the binding signal was 0.92 RPM ratio (pull-down/input).

In the case of “GATGATTGTTCTCCCAGCTGATGAATTATTATTCTCGAGTAAACAAATTTTCCTAATCTTTCTGTTCAAGCGCCATCTAC”, the binding signal was 1.45 RPM ratio (pull-down/input).

With “GATGATTGTTCTCCCAGCTGATGAATTCCTATCTTCGAGTAAACAAATTTTCCTAATCTTTCTGTTCAAGCGCCATCTAC”, the binding signal is 0.802 RPM ratio (pull-down/input). As to “GATGATTGTTCTCCCAGCTGATGAATTATTTGTGTCGAGTAAACAAATTTTCCTAATCTTTCTGTTCAAGCGCCATCTAC”, the binding signal was 2.12 RPM ratio (pull-down/input).

For the sequence “GATGATTGTTCTCCCAGCTGATGAATTTGAATTATCGAGTAAACAAATTTTCCTAATCTTTCTGTTCAAGCGCCATCTAC”, the binding signal is 0.969 RPM ratio (pull-down/input). With “GATGATTGTTCTCCCAGCTGATGAATTACCAATATCGAGTAAACAAATTTTCCTAATCTTTCTGTTCAAGCGCCATCTAC” the figure was 1.79 RPM ratio (pull-down/input); with “GATGATTGTTCTCCCAGCTGATGAATTTGTTTCCTCGAGTAAACAAATTTTCCTAATCTTTCTGTTCAAGCGCCATCTAC”, 1.49 RPM ratio (pull-down/input); with “GATGATTGTTCTCCCAGCTGATGAATTGATATTGTCGAGTAAACAAATTTTCCTAATCTTTCTGTTCAAGCGCCATCTAC”, 2.35 RPM ratio (pull-down/input).

As for “GATGATTGTTCTCCCAGCTGATGAATTTGTTTGTTCGAGTAAACAAATTTTCCTAATCTTTCTGTTCAAGCGCCATCTAC”, the binding signal was 2.73 RPM ratio (pull-down/input).

On to “GATGATTGTTCTCCCAGCTGATGAATTTGTTTGCTCGAGTAAACAAATTTTCCTAATCTTTCTGTTCAAGCGCCATCTAC”, for which the binding signal was 2.43 RPM ratio (pull-down/input). Turning to “GATGATTGTTCTCCCAGCTGATGAATTAAATTAATCGAGTAAACAAATTTTCCTAATCTTTCTGTTCAAGCGCCATCTAC”, the binding signal was 1.01 RPM ratio (pull-down/input). Regarding “GATGATTGTTCTCCCAGCTGATGAATTCTTTGCATCGAGTAAACAAATTTTCCTAATCTTTCTGTTCAAGCGCCATCTAC”, the binding signal is 1.26 RPM ratio (pull-down/input). Consider “GATGATTGTTCTCCCAGCTGATGAATTTTACTGGTCGAGTAAACAAATTTTCCTAATCTTTCTGTTCAAGCGCCATCTAC”, for which the binding signal was 0.796 RPM ratio (pull-down/input). “GATGATTGTTCTCCCAGCTGATGAATTAATCGCGTCGAGTAAACAAATTTTCCTAATCTTTCTGTTCAAGCGCCATCTAC”: the binding signal was 1.01 RPM ratio (pull-down/input).

In the case of “GATGATTGTTCTCCCAGCTGATGAATTGCGCCATTCGAGTAAACAAATTTTCCTAATCTTTCTGTTCAAGCGCCATCTAC”, the binding signal was 1.14 RPM ratio (pull-down/input). As for “GATGATTGTTCTCCCAGCTGATGAATTTTTTTTGTCGAGTAAACAAATTTTCCTAATCTTTCTGTTCAAGCGCCATCTAC”, the figure is 0.87 RPM ratio (pull-down/input); as for “GATGATTGTTCTCCCAGCTGATGAATTCAAGCCCTCGAGTAAACAAATTTTCCTAATCTTTCTGTTCAAGCGCCATCTAC”, 0.749 RPM ratio (pull-down/input); as for “GATGATTGTTCTCCCAGCTGATGAATTTATTGAATCGAGTAAACAAATTTTCCTAATCTTTCTGTTCAAGCGCCATCTAC”, 1.28 RPM ratio (pull-down/input). On to “GATGATTGTTCTCCCAGCTGATGAATTATCATCATCGAGTAAACAAATTTTCCTAATCTTTCTGTTCAAGCGCCATCTAC”, for which the binding signal is 1.12 RPM ratio (pull-down/input). Turning to “GATGATTGTTCTCCCAGCTGATGAATTATGGCGATCGAGTAAACAAATTTTCCTAATCTTTCTGTTCAAGCGCCATCTAC”, the binding signal was 0.99 RPM ratio (pull-down/input). As for “GATGATTGTTCTCCCAGCTGATGAATTCAATAGATCGAGTAAACAAATTTTCCTAATCTTTCTGTTCAAGCGCCATCTAC”, the figure is 0.887 RPM ratio (pull-down/input). As for “GATGATTGTTCTCCCAGCTGATGAATTAGGTGGGTCGAGTAAACAAATTTTCCTAATCTTTCTGTTCAAGCGCCATCTAC”, the binding signal was 0.78 RPM ratio (pull-down/input). Turning to “GATGATTGTTCTCCCAGCTGATGAATTCAGATTATCGAGTAAACAAATTTTCCTAATCTTTCTGTTCAAGCGCCATCTAC”, the binding signal was 0.977 RPM ratio (pull-down/input).

With “GATGATTGTTCTCCCAGCTGATGAATTTTTACAATCGAGTAAACAAATTTTCCTAATCTTTCTGTTCAAGCGCCATCTAC”, the binding signal is 1.23 RPM ratio (pull-down/input).

With “GATGATTGTTCTCCCAGCTGATGAATTTGGCTATTCGAGTAAACAAATTTTCCTAATCTTTCTGTTCAAGCGCCATCTAC”, the binding signal was 0.942 RPM ratio (pull-down/input). Take “GATGATTGTTCTCCCAGCTGATGAATTTCTGCAATCGAGTAAACAAATTTTCCTAATCTTTCTGTTCAAGCGCCATCTAC”: the binding signal was 1.1 RPM ratio (pull-down/input). As for “GATGATTGTTCTCCCAGCTGATGAATTTATGACCTCGAGTAAACAAATTTTCCTAATCTTTCTGTTCAAGCGCCATCTAC”, the binding signal is 0.986 RPM ratio (pull-down/input). As for “GATGATTGTTCTCCCAGCTGATGAATTTTATACGTCGAGTAAACAAATTTTCCTAATCTTTCTGTTCAAGCGCCATCTAC”, the binding signal was 0.957 RPM ratio (pull-down/input). Regarding “GATGATTGTTCTCCCAGCTGATGAATTAGTACTGTCGAGTAAACAAATTTTCCTAATCTTTCTGTTCAAGCGCCATCTAC”, the binding signal was 1 RPM ratio (pull-down/input). For the sequence “GATGATTGTTCTCCCAGCTGATGAATTTATTTCATCGAGTAAACAAATTTTCCTAATCTTTCTGTTCAAGCGCCATCTAC”, the binding signal is 1.16 RPM ratio (pull-down/input).

Turning to “GATGATTGTTCTCCCAGCTGATGAATTATCGATATCGAGTAAACAAATTTTCCTAATCTTTCTGTTCAAGCGCCATCTAC”, the binding signal is 1.08 RPM ratio (pull-down/input). Consider “GATGATTGTTCTCCCAGCTGATGAATTTGTAATATCGAGTAAACAAATTTTCCTAATCTTTCTGTTCAAGCGCCATCTAC”, for which the binding signal is 1.36 RPM ratio (pull-down/input). Consider “GATGATTGTTCTCCCAGCTGATGAATTGATTGTTTCGAGTAAACAAATTTTCCTAATCTTTCTGTTCAAGCGCCATCTAC”, for which the binding signal was 1.61 RPM ratio (pull-down/input). As for “GATGATTGTTCTCCCAGCTGATGAATTGCTTTTATCGAGTAAACAAATTTTCCTAATCTTTCTGTTCAAGCGCCATCTAC”, the binding signal was 1.26 RPM ratio (pull-down/input).

Turning to “GATGATTGTTCTCCCAGCTGATGAATTTGTGTACTCGAGTAAACAAATTTTCCTAATCTTTCTGTTCAAGCGCCATCTAC”, the binding signal was 2.09 RPM ratio (pull-down/input). As to “GATGATTGTTCTCCCAGCTGATGAATTCTATACATCGAGTAAACAAATTTTCCTAATCTTTCTGTTCAAGCGCCATCTAC”, the binding signal is 1.08 RPM ratio (pull-down/input). Consider “GATGATTGTTCTCCCAGCTGATGAATTCTGCCCGTCGAGTAAACAAATTTTCCTAATCTTTCTGTTCAAGCGCCATCTAC”, for which the binding signal is 0.815 RPM ratio (pull-down/input). Turning to “GATGATTGTTCTCCCAGCTGATGAATTATGAATTTCGAGTAAACAAATTTTCCTAATCTTTCTGTTCAAGCGCCATCTAC”, the binding signal is 1.03 RPM ratio (pull-down/input). On to “GATGATTGTTCTCCCAGCTGATGAATTCTCTCGCTCGAGTAAACAAATTTTCCTAATCTTTCTGTTCAAGCGCCATCTAC”, for which the binding signal is 0.825 RPM ratio (pull-down/input). With “GATGATTGTTCTCCCAGCTGATGAATTGTTTCCTTCGAGTAAACAAATTTTCCTAATCTTTCTGTTCAAGCGCCATCTAC” the figure was 1.44 RPM ratio (pull-down/input); with “GATGATTGTTCTCCCAGCTGATGAATTCTTTGATTCGAGTAAACAAATTTTCCTAATCTTTCTGTTCAAGCGCCATCTAC”, 0.885 RPM ratio (pull-down/input).
